{"source": "PubChem BioAssay AID602125", "about": "(The Scripps Research Institute Molecular Screening Center, 2011)", "note": "Hit rate of the full screen: of about 1,300 compounds, about 110 (8.5%) were called active. Cut-off read from the data, not from the text of the source: active = inhibition above about 6.5%; inactive = the rest. Not all results are given here.", "data": [{"test": "quenching of GFP signal – biochemical, fluorescence, artefact control for Rin1-Abl interaction inhibitor project (AID 602125);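 note: ABL1-eGFP fusion protein alone without its partner RIN1-SBP; 0% = protein with vehicle and 100% = wells lacking protein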", "settings": "inhibitors/quenchers counterscreen, at 6.75 µM, active compounds read high", "values": [{"smiles": "C=CCn1c2ccccc2c2nnc(SCc3[nH]c(=O)[nH]c3C(=O)CCCCC(=O)OCC)nc21", "inhibition": "0.3% (inactive)"}, {"smiles": "Nc1nc2n(n1)C(c1ccco1)CC(c1ccc(Cl)c(Cl)c1)N2", "note": "(stereo not given)", "inhibition": "-3.07% (inactive)"}, {"smiles": "CCOc1ccc(S(=O)(=O)N2CCCCC2)cc1NC(=O)CN1CCCC1c1cccs1", "note": "(stereo not given)", "inhibition": "-2.43% (inactive)"}, {"smiles": "O=C(COc1ccc(S(=O)(=O)NCCc2ccccc2)cc1)N1CCCC1", "inhibition": "-1.34% (inactive)"}, {"smiles": "CCCn1c(N)c(C(=O)CSc2nnc(-c3cccnc3)n2-c2ccc(C)cc2C)c(=O)[nH]c1=O", "inhibition": "-2.86% (inactive)"}, {"smiles": "C#CCOCCOCCOCCNc1nc(N2CCN(C(=O)C(Cc3ccc(O)cc3)n3cc(C(N)CC(C)C)nn3)CC2)nc(N2CCN(C(=O)C(Cc3ccc(O)cc3)n3cc(C(N)C(C)CC)nn3)CC2)n1", "note": "(stereo not given)", "inhibition": "-1.04% (inactive)"}, {"smiles": "COc1cc(C(=S)N2CCOCC2)ccc1O", "inhibition": "-0.21% (inactive)"}, {"smiles": "Cc1ccccc1C(=O)N1CCC(C(=O)Nc2ccc(S(=O)(=O)N(C)C(C)C)cc2)CC1", "inhibition": "0.2% (inactive)"}, {"smiles": "Cc1c(CC(=O)N2CCN(C(=O)C3COc4ccccc4O3)CC2)c(=O)oc2c(O)c(O)ccc12", "note": "(stereo not given)", "inhibition": "21.4% (active)"}, {"smiles": "O=c1ccc2c(-c3ccccc3S(=O)(=O)O)c3ccc(O)c(O)c3oc-2c1O", "inhibition": "60.6% (active)"}, {"smiles": "CCOC(=O)N1CCC(c2cc(=O)n(-c3ccccc3)[nH]2)CC1", "inhibition": "-3.53% (inactive)"}, {"smiles": "CCOC(=O)N1CCN(C(=O)C2CCCN(c3ncnc4c3sc3cccc(F)c34)C2)CC1", "note": "(stereo not given)", "inhibition": "0.85% (inactive)"}, {"smiles": "CC(C)CNS(=O)(=O)c1ccc(C(=O)Nc2ccc3c(c2)OCO3)cc1", "inhibition": "-1.46% (inactive)"}, {"smiles": "Cc1nn(-c2ncc(C(F)(F)F)cc2Cl)c(=O)n1-c1ccccc1", "inhibition": "-0.58% (inactive)"}, {"smiles": "CCc1cc2c(N3CCN(c4nnc(CC)s4)CC3)ncnc2s1", "inhibition": "-3.38% (inactive)"}, {"smiles": "Cc1cc2ccccc2n1CCNC(=O)COc1ccc2ccccc2c1", "inhibition": "0.81% (inactive)"}, {"smiles": "Oc1cccc2cc(-c3ccncc3)cnc12", "inhibition": "11.6% (active)"}, {"smiles": "C[C@@H]1CN([C@H](C)CO)S(=O)(=O)c2ccc(C#C[C@@H](C)O)cc2O[C@@H]1CN(C)Cc1ccc(-c2ccccc2)cc1", "inhibition": "-1.52% (inactive)"}, {"smiles": "COC(=O)c1ccc(COC(=O)C2CCN(S(=O)(=O)c3c(Cl)cccc3Cl)CC2)o1", "inhibition": "1.86% (inactive)"}, {"smiles": "CC(CCO)Nc1nc2c([nH]1)c(=O)n(C)c(=O)n2C", "note": "(stereo not given)", "inhibition": "-2.15% (inactive)"}, {"smiles": "Cc1ccc(-n2c(SCC(=O)NCc3ccc4c(c3)OCO4)nnc2-c2cccnc2)c(C)c1", "inhibition": "0.57% (inactive)"}, {"smiles": "O=C(Nc1ccc(S(=O)(=O)Nc2ncccn2)cc1)c1cncc(Br)c1", "inhibition": "0.85% (inactive)"}, {"smiles": "Cc1ccccc1CN1C[C@@H]2C[C@@H](c3ccc4nsnc4c3)N3CCC[C@@]23C1=O", "inhibition": "0.34% (inactive)"}, {"smiles": "O=C(Nc1ccc(OC(F)(F)F)cc1)c1ccc2c(c1)no[n+]2[O-]", "inhibition": "0.62% (inactive)"}, {"smiles": "C=CCn1cc(C(=O)NCc2ccc(Cl)cc2)c(=O)c2cc(S(=O)(=O)N(CC)CC)ccc21", "inhibition": "-0.53% (inactive)"}, {"smiles": "C=C1c2c(Cl)ccc(O)c2C(O)=C2C(=O)[C@]3(O)C(O)=C(C(N)=O)C(=O)[C@@H](N(C)C)[C@@H]3[C@@H](O)C12", "note": "(stereo not given in full)", "inhibition": "14.2% (active)"}, {"smiles": "CC(=O)Nc1ccc(CN2CCC(Oc3ccc(C(=O)N4CCCC4)cc3)CC2)cc1", "inhibition": "-0.82% (inactive)"}, {"smiles": "O=c1cc(CO)oc(CN2CCC(Cc3ccccc3)CC2)c1O", "inhibition": "0.68% (inactive)"}, {"smiles": "CCOC(=O)N1CCN(C(=O)C2CCN(c3ncnc4c3sc3cccc(F)c34)CC2)CC1", "inhibition": "1.39% (inactive)"}, {"smiles": "CCOc1ccc(CNC(=O)C2CCCN(c3nnc(C)c4c(C)n(-c5ccccc5)nc34)C2)cc1", "note": "(stereo not given)", "inhibition": "-0.63% (inactive)"}, {"smiles": "Cc1ccc(C(NC(=O)C2CCN(CCOc3ccc(Cl)cc3Cl)CC2)c2ccccn2)cc1", "note": "(stereo not given)", "inhibition": "-1.38% (inactive)"}, {"smiles": "COc1ccc(CNC(=O)c2cc(C(=O)C3CC3)c[nH]2)cc1", "inhibition": "0% (inactive)"}, {"smiles": "COCCNC(=O)Nc1ccc2nc(-c3ccco3)c(-c3ccco3)nc2c1", "inhibition": "15.8% (active)"}, {"smiles": "Cc1cccc(N(C)C(=O)CN2C(=O)COc3ccc(S(=O)(=O)N4CCCCCC4)cc32)c1", "inhibition": "-2.16% (inactive)"}, {"smiles": "O=C(CC1SCCNC1=O)Nc1ccc(Cl)cc1", "note": "(stereo not given)", "inhibition": "0.84% (inactive)"}, {"smiles": "CCc1ccc(CN(C)C(C)C(=O)Nc2ccc(S(=O)(=O)N3CCCC3)cc2)cc1", "note": "(stereo not given)", "inhibition": "-0.29% (inactive)"}, {"smiles": "Cc1cc(NC(=O)CSCC(=O)NC(C)c2ccccc2)no1", "note": "(stereo not given)", "inhibition": "0.79% (inactive)"}, {"smiles": "CN(C)c1ccc(N/C=C/C(=O)C(F)(F)F)cc1", "inhibition": "0.06% (inactive)"}, {"smiles": "CC(OC(=O)c1ccccc1NCCO)C(=O)Nc1ccnn1C(C)C", "note": "(stereo not given)", "inhibition": "0.13% (inactive)"}, {"smiles": "O=C(c1cn(-c2ccccc2)nc1-c1cc2ccccc2oc1=O)N1CCOCC1", "inhibition": "-1.57% (inactive)"}, {"smiles": "OC[C@@H]1CN(Cc2ccc(Cl)cc2)C[C@H](n2cnc3c(NCc4ccncc4)ncnc32)O1", "inhibition": "0.89% (inactive)"}, {"smiles": "O=C(CNCc1ccco1)Nc1cc(S(=O)(=O)N2CCOCC2)ccc1N1CCCC1", "inhibition": "2.49% (inactive)"}, {"smiles": "Nc1cc(=O)c2[nH]cnc2[nH]1", "inhibition": "0.27% (inactive)"}, {"smiles": "O=c1c2c(nc3n1CCCCC3)sc1c(O)cccc12", "inhibition": "0.41% (inactive)"}, {"smiles": "CCOC(=O)CN(C(=O)COc1nc(C)cc(C)c1C#N)c1ccc(Cl)cc1", "inhibition": "-1.77% (inactive)"}, {"smiles": "NC1=CC(=O)C(=O)c2cccnc21", "inhibition": "8.89% (active)"}, {"smiles": "CN(CC(=O)Nc1ccc(F)cc1)CC(=O)Nc1ccc(Cl)c(S(=O)(=O)N2CCOCC2)c1", "inhibition": "-1.92% (inactive)"}, {"smiles": "CN(C(=O)c1ccc(NC(=O)Cc2cccc(NC(=O)C3CCN(C(=O)c4ccccc4)CC3)c2)cc1)C1CC1", "inhibition": "-0.72% (inactive)"}, {"smiles": "CC(=O)NC(c1cccs1)c1cc(Br)c2cccnc2c1O", "note": "(stereo not given)", "inhibition": "4.24% (inactive)"}, {"smiles": "O=C(NNc1c2ccccc2nc2ccccc12)c1cc2ccccc2cc1O", "inhibition": "2.7% (inactive)"}, {"smiles": "Oc1c(CN2CCN(c3ccc(F)cc3)CC2)cc(Cl)c2cccnc12", "inhibition": "1.29% (inactive)"}, {"smiles": "CN(Cc1c(F)cccc1Cl)C(=O)CNC(=O)c1ccc2c(c1)OCO2", "inhibition": "0% (inactive)"}, {"smiles": "NS(=O)(=O)c1ccc(CCNC(=O)Nc2ccc(Cl)cc2)cc1", "inhibition": "2.08% (inactive)"}, {"smiles": "CCOc1ccc(-n2c(SCC(=O)NC3CCS(=O)(=O)C3)nnc2-c2cccnc2)cc1", "note": "(stereo not given)", "inhibition": "-0.86% (inactive)"}, {"smiles": "CSc1ncnc2c1ncn2CC(=O)C1CCC2C3CCC4=CC(=O)CCC4(C)C3CCC12C", "note": "(stereo not given)", "inhibition": "0.43% (inactive)"}]}]}
